Source: ChEMBL document CHEMBL5308504, “Tm Shift (DSF) assay results for EUbOPEN Chemogenomics Library” (2023)
Values joined by “and” are separate entries in the source; they are usually repeats but may differ in a detail not shown here. Equal entries are not always repeated.

Molecular target: T1, Transcription intermediary factor 1-alpha (Homo sapiens) (UniProt O15164)
T1 sequence (whole entry): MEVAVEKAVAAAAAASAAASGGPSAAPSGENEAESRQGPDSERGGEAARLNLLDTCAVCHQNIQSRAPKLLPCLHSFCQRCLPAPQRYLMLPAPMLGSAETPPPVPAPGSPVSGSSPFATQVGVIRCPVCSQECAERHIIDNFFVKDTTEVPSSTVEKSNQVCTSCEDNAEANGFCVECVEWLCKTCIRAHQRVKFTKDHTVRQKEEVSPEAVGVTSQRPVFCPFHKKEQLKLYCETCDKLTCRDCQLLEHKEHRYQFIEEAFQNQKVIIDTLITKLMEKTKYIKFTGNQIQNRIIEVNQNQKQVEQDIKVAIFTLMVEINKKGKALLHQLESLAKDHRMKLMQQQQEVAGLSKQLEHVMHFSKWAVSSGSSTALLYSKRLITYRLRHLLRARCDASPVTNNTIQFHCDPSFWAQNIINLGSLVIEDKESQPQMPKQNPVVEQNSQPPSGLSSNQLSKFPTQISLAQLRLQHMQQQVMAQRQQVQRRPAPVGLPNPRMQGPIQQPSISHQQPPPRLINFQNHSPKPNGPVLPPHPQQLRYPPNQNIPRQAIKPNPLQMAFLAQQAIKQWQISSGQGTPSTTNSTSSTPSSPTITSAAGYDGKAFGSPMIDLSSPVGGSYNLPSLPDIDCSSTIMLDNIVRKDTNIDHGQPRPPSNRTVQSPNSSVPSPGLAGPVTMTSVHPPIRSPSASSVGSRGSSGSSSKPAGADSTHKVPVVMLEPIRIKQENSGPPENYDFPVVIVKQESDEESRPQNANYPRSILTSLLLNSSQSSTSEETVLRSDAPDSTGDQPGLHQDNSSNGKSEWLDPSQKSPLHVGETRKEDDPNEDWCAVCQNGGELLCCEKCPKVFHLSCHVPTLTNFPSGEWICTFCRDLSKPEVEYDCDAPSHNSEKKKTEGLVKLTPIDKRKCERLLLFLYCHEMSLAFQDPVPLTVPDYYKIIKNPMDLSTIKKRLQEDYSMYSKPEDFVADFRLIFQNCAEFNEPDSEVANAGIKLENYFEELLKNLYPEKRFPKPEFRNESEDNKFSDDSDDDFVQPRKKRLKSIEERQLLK
Conditions: Compound concentration 20.0 uM, Protein concentration 2.0 uM, Result type QC Liability

| Structure (SMILES) | ΔTm |
| --- | --- |
| C=CC[C@@H]1/C=C(\C)C[C@H](C)C[C@H](OC)[C@H]2O[C@@](O)(C(=O)C(=O)N3CCCC[C@H]3C(=O)O[C@H](/C(C)=C/[C@@H]3CC[C@@H](O)[C@H](OC)C3)[C@H](C)[C@@H](O)CC1=O)[C@H](C)C[C@@H]2OC | -0.9 °C |
| Cc1cc(OCCC(C)(C)O)cc(C)c1-c1ccc(F)c2c1CC[C@H]2Oc1ccc2c(c1)OC[C@H]2CC(=O)O | -2.29 °C |
| CNc1[nH]c(Nc2ccc(C(=O)N3CCOCC3)cc2OC)nc2ncc(Cl)c1-2 | -2.36 °C |
| O=C(Nc1ccc(-n2nc(-c3cccnc3)cc2C(F)(F)F)cn1)c1ccc(-c2ccccc2)c(F)c1 | 0.2 °C |
| CN1Cc2nccc(-c3cn(C)nc3-c3ccc(F)cc3)c2C1=O | -1.67 °C |
| CN(C)[C@H]1CCc2nc(NC(=O)c3cccc(Cn4cc(-c5ccc(C#N)cc5)cn4)c3)sc2C1 | -2.75 °C |
| C=CC(=O)Nc1cccc(C(=O)Nc2ccc(Nc3cc(-c4c(-c5ccc(F)cc5)nc(SC)n4C)ccn3)cc2)c1 | -0.89 °C |
| COc1cc(CN(CCN)C(=O)N[C@@H](C)c2ccccc2)ccc1OCc1ccccc1 | -0.9 °C |
| CC(C)(C[C@H]1CN(S(=O)(=O)c2cccc(C(F)(F)F)c2)c2cc(-c3cc(F)cc(OC(F)F)c3)ccc2O1)C(=O)O | -2.16 °C |
| O=C(O)c1ccnc(N2CC(O)(c3ccc(OCc4c(-c5c(Cl)cccc5Cl)noc4C4CC4)cc3Cl)C2)c1 | -1.77 °C |
| COCCN1CCN(CCn2ccc(Nc3ncc4c(n3)-c3c(nn(C)c3-c3ccccc3)C[C@H]4C)n2)CC1 | -2.88 °C |
| N#CN1CC[C@H](C(=O)Nc2nc3c(s2)CN(C(=O)CN=[N+]=[N-])CC3)C1 | -1.13 °C |
| CN(C)C(=O)c1sc2nc(N3CCC(S(C)(=O)=O)CC3)cc(C(F)(F)F)c2c1N | 0.17 °C and 0.19 °C |
| Cn1c(C(=O)N[C@@H](CO)c2ccc(C(=O)O)cc2)cc2cc(Cl)ccc21 | 0.31 °C |
| O=C(NCc1ccc(F)cc1)C1CCN(S(=O)(=O)c2cc(Cl)cc(Cl)c2)CC1 | 0.44 °C |
| CCNc1ccc(-c2nn(-c3ccccc3C)c3c2C(C)Cc2nc(NC(=O)OC)sc2-3)cn1 (stereo not given) | -3.54 °C |
| CS(=O)(=O)c1cc(C2(NC(=O)c3cncc4c3cnn4-c3ccc(F)cc3)CC2)ccn1 | 0.27 °C |
| Nc1c(CC(=O)O)cccc1C(=O)c1ccc(Br)cc1 | -0.77 °C |

| Structure (SMILES) | ΔTm |
| --- | --- |
| COc1cc(-c2cc3ncccc3c(O[C@@H](C)[C@H]3CNC(=O)C3)n2)cc(OC)c1OC | 0.27 °C |
| CSc1ccc(C[C@@H](C)C(=O)O)cc1Nc1nc(N2CC[C@H](N(C)C)C2)cc(C(F)F)c1C#N | 0.57 °C |
| C[C@@H]1CCNC(=O)c2cc3ccc(C(=O)Nc4nc5ccccc5n4CCCN(C)C)cc3n21 | -0.45 °C |
| COCCOCn1c(S(C)(=O)=O)nc2c1c(=O)n(C)c(=O)n2C | 0.18 °C |
| C/C=C1\C(=O)CC2C3CCC4=CC(=O)CC[C@]4(C)C3CC[C@]12C (stereo not given in full) | -2.32 °C |
| CC1CN(CC(=O)N2CC(C)(C)c3nc(CO)c(Cc4ccc(F)cc4)cc32)C(CN2CCOCC2C)CN1 (stereo not given) | -3.23 °C |
| C=CC1C[C@]1(NC(=O)[C@@H]1C[C@@H](Oc2cc(-c3csc(NC(=O)C(C)C)n3)nc3c(Br)c(OC)ccc23)CN1C(=O)[C@@H](NC(=O)OC1CCCC1)C(C)(C)C)C(=O)O (stereo not given in full) | 2.85 °C |
| Cc1c(NC(=O)COc2ccc(Cl)cc2C(=O)c2cc(F)cc(C(F)(F)F)c2)ccc(C(=O)O)c1F | 0.4 °C and 0.46 °C |
| CCCCc1oc2ccccc2c1C(=O)c1cc(I)c(OCCN(CC)CC)c(I)c1 | -4.38 °C |
| C[C@H](CCC(=O)O)[C@H]1CC[C@H]2[C@@H]3[C@H](O)C[C@@H]4C[C@H](O)CC[C@]4(C)[C@H]3C[C@H](O)[C@]12C | -2.48 °C |
| NC1(c2ccc(-c3nc4c(O)ccnn4c3-c3ccccc3)cc2)CCC1 | -1.89 °C |
| COc1cc(C(=O)NCCOCCOCCOCC(=O)N[C@H](C(=O)N2C[C@H](O)C[C@H]2C(=O)NCc2ccc(-c3scnc3C)cc2)C(C)(C)C)ccc1Nc1ncc(C(F)(F)F)c(Oc2cccc3c2C(=O)CC3)n1 | 2.06 °C |
| Fc1ccc(Cl)cc1-c1nc(Nc2ccncc2)c2nccnc2n1 | -1.86 °C |
| COc1cc(F)ccc1-c1ncnc(Nc2cccc(C[S@](C)(=N)=O)c2)n1 | -1.99 °C |
| NS(=O)(=O)c1ccc(Nc2nc(OCC3CCCCC3)c3nc[nH]c3n2)cc1 | -0.84 °C |
| CN1CCN(c2ccc(-n3cc(-c4ccncc4OCC4CCNCC4)cn3)cc2)CC1 | -2.76 °C |
| CCOC(=O)CS(=O)(=O)c1ccc([C@@H](CO)NC(=O)c2cc3c(Cl)c(Cl)c(C)cc3n2C)cc1 | -0.06 °C |
